Assay [1] concerns the target Death-associated protein kinase 1 (Homo sapiens) (UniProt P53355). To be noted: at 10 µM.
The target in assay [2] is Death-associated protein kinase 2 (Homo sapiens) (UniProt Q9UIK4). To be noted: at 1 µM.
The target is the same in assay [3]. To be noted: at 10 µM.
Assay [4] concerns the target T1, Serine/threonine-protein kinase DCLK2 (Homo sapiens) (UniProt Q8N568).
T1 sequence (whole entry): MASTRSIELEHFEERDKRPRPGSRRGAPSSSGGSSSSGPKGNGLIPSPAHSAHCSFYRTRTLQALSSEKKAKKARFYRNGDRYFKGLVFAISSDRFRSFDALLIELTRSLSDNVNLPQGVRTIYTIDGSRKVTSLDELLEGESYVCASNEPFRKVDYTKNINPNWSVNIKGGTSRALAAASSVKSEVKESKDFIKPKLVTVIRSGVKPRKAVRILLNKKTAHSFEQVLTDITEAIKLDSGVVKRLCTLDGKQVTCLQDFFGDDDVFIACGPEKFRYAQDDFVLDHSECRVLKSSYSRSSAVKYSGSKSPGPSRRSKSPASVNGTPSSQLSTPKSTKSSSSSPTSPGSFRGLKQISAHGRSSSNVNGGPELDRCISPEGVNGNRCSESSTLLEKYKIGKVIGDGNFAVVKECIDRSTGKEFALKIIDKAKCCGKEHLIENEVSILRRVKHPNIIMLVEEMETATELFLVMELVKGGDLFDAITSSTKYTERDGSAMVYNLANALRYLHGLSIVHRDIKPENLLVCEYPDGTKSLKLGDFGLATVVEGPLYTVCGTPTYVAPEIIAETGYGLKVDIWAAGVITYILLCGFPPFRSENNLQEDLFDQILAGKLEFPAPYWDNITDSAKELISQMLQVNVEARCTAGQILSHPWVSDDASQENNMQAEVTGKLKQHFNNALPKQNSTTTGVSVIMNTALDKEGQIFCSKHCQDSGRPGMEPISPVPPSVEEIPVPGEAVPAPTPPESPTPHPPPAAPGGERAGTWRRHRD
To be noted: at 1 µM.

In assay [5] the target is T1, Serine/threonine-protein kinase DCLK2 (Homo sapiens). To be noted: at 10 µM.
The target in assay [6] is T2, Discoidin domain-containing receptor 2 (Homo sapiens) (UniProt Q16832).
T2 sequence (whole entry): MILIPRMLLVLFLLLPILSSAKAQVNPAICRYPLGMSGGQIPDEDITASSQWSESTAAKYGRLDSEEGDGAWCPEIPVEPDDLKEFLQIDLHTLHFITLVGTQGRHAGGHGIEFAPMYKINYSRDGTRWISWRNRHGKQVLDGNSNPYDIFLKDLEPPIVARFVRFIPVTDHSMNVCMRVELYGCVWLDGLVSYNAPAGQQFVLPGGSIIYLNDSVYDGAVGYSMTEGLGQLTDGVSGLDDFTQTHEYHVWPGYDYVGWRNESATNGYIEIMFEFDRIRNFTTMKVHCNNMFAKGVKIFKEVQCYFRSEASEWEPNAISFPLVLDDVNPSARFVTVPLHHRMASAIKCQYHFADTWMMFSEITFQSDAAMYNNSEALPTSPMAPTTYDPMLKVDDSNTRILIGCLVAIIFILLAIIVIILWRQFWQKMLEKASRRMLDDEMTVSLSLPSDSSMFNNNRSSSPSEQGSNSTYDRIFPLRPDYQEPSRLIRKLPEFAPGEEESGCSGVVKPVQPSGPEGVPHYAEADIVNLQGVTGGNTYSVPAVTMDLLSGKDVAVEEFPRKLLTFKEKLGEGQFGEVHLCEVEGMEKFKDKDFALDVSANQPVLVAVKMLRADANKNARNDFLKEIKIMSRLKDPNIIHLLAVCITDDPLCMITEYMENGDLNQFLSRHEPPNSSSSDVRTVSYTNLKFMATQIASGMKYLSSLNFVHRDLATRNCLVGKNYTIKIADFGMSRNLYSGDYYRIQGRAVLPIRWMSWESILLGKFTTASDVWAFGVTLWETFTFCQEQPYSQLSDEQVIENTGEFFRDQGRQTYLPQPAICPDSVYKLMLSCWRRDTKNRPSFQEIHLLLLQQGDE
To be noted: at 1 µM.

In assay [7] the target is T2, Discoidin domain-containing receptor 2 (Homo sapiens). To be noted: at 10 µM.
Assay [8] has as its target T3, Myotonin-protein kinase (Homo sapiens) (UniProt Q09013).
T3 sequence (whole entry): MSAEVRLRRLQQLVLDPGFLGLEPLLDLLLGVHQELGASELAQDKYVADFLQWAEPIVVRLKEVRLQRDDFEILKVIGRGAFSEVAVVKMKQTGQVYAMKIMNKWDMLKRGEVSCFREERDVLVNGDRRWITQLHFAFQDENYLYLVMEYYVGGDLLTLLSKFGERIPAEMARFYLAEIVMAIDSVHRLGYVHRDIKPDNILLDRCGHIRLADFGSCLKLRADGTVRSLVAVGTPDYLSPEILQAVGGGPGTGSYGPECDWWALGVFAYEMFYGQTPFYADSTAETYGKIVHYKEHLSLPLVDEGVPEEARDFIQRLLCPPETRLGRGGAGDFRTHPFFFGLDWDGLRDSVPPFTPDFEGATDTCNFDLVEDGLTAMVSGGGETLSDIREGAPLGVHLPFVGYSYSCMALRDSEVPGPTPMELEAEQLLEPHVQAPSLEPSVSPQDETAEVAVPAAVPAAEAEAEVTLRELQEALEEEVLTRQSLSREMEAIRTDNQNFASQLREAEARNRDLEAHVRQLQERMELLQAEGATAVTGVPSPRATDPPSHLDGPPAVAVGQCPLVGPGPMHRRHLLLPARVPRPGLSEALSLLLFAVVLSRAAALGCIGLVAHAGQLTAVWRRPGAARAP
To be noted: at 10 µM.

For assay [9], the target named is T4, Serine/threonine-protein kinase 17A (Homo sapiens) (UniProt Q9UEE5).
T4 sequence (whole entry): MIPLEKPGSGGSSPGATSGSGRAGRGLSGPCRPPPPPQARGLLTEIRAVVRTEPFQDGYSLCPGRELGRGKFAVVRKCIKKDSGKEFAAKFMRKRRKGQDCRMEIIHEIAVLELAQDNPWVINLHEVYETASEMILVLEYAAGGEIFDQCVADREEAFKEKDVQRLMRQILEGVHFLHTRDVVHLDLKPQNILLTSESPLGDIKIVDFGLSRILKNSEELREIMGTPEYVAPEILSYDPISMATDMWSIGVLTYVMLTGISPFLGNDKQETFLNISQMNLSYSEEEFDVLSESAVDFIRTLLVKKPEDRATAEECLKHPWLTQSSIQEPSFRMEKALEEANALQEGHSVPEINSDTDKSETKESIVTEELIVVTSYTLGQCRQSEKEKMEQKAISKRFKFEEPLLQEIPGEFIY
To be noted: at 1 µM.

Assay [10] has as its target T4, Serine/threonine-protein kinase 17A (Homo sapiens). To be noted: at 10 µM.
Assay [11] has as its target T5, Dual specificity tyrosine-phosphorylation-regulated kinase 2 (Homo sapiens) (UniProt Q92630).
T5 sequence (whole entry): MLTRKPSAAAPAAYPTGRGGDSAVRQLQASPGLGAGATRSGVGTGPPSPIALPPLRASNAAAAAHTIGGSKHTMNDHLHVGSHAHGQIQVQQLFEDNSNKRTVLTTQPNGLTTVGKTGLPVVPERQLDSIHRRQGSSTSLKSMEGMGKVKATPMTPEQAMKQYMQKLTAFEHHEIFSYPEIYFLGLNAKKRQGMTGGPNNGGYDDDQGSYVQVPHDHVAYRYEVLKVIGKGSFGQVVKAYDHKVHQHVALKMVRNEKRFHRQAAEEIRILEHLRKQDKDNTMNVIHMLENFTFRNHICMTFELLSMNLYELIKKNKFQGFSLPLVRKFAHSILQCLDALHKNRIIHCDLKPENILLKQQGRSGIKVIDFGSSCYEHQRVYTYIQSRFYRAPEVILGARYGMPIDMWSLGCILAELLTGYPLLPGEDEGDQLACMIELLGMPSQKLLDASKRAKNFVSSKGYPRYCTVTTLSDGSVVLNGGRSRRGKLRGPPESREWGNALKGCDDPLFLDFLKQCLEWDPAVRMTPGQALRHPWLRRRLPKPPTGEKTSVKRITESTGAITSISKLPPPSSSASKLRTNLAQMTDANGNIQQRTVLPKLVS
To be noted: at 1 µM.

The target of assay [12] is T5, Dual specificity tyrosine-phosphorylation-regulated kinase 2 (Homo sapiens). To be noted: at 10 µM.
Assay [13] has as its target Epidermal growth factor receptor (Homo sapiens) (UniProt P00533). To be noted: at 1 µM.
The target of assay [14] is T6, Ephrin type-A receptor 1 (Homo sapiens) (UniProt P21709).
T6 sequence (whole entry): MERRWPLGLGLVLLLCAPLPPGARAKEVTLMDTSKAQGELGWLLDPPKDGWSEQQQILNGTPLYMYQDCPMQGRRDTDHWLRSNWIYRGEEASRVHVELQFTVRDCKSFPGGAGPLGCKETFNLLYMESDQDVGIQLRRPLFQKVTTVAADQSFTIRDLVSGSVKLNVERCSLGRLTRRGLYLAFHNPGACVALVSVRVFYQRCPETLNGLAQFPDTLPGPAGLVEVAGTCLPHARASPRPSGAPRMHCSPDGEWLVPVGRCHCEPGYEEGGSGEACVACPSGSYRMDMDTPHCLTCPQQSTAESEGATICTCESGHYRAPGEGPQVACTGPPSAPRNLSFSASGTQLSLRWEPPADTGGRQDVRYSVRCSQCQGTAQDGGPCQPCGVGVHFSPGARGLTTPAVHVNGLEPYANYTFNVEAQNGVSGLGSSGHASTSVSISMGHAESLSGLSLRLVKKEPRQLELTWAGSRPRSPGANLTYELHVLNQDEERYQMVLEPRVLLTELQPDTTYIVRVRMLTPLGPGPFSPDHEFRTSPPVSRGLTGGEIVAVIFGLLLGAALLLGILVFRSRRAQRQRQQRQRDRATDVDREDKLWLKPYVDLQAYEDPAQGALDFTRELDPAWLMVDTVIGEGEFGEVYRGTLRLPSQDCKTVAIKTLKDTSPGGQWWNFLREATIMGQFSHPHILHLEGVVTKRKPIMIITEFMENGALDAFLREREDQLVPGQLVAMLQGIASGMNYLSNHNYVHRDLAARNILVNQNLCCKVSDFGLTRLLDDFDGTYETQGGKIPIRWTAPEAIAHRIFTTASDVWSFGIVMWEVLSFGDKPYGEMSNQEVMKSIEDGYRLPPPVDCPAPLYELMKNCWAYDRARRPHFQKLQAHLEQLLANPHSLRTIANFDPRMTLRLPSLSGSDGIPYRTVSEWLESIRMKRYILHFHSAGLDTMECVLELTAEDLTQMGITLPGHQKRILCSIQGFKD
To be noted: at 1 µM.

In assay [15] the target is T6, Ephrin type-A receptor 1 (Homo sapiens). To be noted: at 10 µM.
Assay [16] addresses Ephrin type-A receptor 2 (Homo sapiens) (UniProt P29317). To be noted: at 1 µM.
The target is the same in assay [17]. To be noted: at 10 µM.
Assay [18] deals with T7, Ephrin type-A receptor 3 (Homo sapiens) (UniProt P29320).
T7 sequence (whole entry): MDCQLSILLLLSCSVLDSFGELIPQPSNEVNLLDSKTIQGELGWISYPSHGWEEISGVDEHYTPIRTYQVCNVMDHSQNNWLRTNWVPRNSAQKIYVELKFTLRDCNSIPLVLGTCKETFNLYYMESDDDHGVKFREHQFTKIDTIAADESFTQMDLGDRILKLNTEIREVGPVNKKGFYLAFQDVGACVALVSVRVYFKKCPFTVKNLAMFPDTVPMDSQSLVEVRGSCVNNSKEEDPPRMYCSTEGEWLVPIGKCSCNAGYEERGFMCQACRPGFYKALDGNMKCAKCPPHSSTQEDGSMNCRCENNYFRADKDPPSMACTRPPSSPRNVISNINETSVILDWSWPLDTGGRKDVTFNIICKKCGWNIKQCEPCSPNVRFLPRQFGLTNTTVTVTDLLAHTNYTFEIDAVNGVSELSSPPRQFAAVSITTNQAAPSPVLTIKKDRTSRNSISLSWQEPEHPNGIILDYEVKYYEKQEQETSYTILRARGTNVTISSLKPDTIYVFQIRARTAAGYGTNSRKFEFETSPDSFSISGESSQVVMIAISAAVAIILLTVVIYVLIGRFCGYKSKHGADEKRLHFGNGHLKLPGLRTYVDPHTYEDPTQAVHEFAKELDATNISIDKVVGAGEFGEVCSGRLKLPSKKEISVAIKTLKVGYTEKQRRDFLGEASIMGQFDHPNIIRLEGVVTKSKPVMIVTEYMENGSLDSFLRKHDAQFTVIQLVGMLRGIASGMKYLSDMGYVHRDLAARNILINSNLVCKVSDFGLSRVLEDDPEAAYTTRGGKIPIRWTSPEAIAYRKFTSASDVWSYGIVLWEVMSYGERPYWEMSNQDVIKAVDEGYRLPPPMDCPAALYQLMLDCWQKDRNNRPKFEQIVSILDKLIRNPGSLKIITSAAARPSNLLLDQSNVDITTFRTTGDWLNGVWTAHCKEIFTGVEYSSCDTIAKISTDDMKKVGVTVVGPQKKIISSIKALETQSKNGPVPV
To be noted: at 1 µM.

The target of assay [19] is T3, Myotonin-protein kinase (Homo sapiens). To be noted: at 1 µM.

Death-associated protein kinase 2 (Homo sapiens), sequence (Q9UIK4 whole entry, looked up): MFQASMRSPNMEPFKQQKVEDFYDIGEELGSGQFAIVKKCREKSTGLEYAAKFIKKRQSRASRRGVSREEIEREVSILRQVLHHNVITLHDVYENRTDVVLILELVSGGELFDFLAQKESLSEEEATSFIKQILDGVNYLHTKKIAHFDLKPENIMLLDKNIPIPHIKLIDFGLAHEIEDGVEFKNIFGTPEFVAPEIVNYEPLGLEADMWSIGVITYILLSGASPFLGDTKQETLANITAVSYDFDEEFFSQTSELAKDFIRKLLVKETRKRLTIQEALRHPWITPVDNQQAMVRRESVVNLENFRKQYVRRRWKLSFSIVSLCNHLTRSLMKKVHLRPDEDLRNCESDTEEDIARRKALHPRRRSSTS
Ephrin type-A receptor 2 (Homo sapiens), sequence (P29317 whole entry): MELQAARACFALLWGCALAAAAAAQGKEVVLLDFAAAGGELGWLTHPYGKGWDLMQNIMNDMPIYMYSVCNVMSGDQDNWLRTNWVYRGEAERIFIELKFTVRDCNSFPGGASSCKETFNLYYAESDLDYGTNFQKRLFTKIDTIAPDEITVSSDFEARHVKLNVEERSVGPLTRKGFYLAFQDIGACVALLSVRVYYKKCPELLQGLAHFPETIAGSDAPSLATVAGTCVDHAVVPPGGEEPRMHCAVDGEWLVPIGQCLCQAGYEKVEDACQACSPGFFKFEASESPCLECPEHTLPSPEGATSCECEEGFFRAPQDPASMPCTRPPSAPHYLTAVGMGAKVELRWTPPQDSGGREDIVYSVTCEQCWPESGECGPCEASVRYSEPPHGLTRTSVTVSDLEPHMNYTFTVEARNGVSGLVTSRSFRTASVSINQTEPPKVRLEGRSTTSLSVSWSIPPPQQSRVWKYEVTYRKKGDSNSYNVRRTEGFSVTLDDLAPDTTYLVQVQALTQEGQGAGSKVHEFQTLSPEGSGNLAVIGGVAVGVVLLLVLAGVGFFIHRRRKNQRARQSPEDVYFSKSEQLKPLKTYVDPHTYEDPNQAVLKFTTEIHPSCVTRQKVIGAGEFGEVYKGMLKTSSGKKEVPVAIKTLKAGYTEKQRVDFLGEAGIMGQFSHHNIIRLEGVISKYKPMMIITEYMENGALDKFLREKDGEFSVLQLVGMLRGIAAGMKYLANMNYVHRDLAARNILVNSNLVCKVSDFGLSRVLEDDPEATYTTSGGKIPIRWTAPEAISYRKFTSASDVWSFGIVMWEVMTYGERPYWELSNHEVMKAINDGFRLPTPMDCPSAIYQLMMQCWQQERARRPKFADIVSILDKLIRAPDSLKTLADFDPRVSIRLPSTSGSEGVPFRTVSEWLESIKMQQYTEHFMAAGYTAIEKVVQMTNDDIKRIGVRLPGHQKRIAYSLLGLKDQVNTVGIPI
Death-associated protein kinase 1 (Homo sapiens), sequence (P53355 whole entry, looked up): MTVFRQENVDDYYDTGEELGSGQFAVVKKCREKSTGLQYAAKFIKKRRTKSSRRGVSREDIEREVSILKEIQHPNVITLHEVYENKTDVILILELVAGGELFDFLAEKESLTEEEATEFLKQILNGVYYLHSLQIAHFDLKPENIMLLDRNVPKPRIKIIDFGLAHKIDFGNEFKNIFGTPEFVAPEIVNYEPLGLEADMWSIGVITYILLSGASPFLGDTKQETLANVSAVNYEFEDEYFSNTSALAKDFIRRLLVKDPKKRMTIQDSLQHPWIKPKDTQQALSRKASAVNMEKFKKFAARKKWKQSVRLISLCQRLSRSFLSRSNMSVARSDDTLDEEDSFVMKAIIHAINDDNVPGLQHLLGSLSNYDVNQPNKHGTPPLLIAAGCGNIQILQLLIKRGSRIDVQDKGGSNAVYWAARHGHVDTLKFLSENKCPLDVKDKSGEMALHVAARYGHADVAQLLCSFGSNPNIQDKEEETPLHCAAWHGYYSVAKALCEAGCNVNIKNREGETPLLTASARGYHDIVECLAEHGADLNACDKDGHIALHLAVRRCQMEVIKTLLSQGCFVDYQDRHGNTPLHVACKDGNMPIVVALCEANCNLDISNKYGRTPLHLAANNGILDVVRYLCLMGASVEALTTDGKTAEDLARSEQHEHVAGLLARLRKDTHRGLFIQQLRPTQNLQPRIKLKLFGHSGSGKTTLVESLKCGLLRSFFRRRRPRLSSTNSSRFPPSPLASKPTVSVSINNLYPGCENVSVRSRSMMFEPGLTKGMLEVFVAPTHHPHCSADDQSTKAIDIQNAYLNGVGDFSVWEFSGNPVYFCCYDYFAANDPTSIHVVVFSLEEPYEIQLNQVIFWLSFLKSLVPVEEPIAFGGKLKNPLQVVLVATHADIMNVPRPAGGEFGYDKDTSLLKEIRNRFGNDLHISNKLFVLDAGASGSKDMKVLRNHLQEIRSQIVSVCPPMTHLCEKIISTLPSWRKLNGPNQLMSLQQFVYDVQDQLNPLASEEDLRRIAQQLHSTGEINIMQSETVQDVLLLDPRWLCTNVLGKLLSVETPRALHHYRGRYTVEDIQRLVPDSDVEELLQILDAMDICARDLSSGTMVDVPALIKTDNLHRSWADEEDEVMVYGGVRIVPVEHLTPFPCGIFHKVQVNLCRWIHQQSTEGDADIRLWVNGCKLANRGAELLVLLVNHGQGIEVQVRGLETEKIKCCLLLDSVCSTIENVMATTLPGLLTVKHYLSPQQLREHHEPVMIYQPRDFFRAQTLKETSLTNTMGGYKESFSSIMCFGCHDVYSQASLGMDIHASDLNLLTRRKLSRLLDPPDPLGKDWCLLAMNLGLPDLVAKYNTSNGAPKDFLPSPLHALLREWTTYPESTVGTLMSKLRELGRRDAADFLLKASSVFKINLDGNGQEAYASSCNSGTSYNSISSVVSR
Epidermal growth factor receptor (Homo sapiens), sequence (P00533 whole entry): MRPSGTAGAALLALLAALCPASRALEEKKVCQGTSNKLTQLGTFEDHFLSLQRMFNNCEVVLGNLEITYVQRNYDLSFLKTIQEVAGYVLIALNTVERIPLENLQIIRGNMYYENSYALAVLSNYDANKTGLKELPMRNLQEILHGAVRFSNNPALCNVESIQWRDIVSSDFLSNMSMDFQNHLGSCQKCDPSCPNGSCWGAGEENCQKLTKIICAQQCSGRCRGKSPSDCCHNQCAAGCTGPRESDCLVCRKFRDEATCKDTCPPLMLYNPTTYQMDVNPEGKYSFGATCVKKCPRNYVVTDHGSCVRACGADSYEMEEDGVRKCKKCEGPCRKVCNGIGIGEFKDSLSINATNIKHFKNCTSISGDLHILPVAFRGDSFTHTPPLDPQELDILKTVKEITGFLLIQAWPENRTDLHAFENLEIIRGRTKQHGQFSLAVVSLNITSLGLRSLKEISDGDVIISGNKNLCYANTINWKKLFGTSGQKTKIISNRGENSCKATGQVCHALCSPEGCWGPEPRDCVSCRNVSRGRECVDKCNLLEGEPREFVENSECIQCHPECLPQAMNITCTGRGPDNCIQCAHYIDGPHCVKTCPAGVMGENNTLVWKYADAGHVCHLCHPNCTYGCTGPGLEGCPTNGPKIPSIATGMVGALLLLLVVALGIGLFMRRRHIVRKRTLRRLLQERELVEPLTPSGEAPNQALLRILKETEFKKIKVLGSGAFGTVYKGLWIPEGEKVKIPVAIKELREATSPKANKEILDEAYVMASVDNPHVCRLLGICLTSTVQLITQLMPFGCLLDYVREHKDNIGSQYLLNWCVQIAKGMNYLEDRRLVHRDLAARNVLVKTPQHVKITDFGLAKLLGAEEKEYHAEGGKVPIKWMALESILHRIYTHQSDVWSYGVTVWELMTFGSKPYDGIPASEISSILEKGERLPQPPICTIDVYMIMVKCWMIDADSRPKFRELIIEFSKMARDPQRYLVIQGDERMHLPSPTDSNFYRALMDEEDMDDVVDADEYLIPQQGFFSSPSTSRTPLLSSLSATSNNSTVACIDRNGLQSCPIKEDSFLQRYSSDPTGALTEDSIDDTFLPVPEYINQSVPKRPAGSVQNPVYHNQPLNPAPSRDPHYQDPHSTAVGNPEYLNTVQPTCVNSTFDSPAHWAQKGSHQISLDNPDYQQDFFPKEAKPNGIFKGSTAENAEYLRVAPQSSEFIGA

In the case of `CO[C@@H]1[C@H](N(C)C(=O)c2ccccc2)C[C@H]2O[C@]1(C)n1c3ccccc3c3c4c(c5c6ccccc6n2c5c31)C(=O)NC4`, the residual activity (as a rule, the signal under treatment as a percentage of the control signal) in assay [1] was 72%; in assay [2], 71%; in assay [3], 54%; in [4], 75%; in assay [5], 38%; in assay [6] it was 106%. Further, the residual activity came out at 69% in [7]; 90% in [8]; 16% in assay [9]; 9% in assay [10]; 90% in [11]; 88% in [12]. Further, the residual activity in [13] was found to be 101%; in assay [14], 87%; in assay [15] it was 81%; in assay [16], 97%; in assay [17], 95%; in assay [18] it was 97%.
For `Oc1ccc(-c2nc(-c3ccc(F)cc3)c(-c3ccncc3)[nH]2)cc1`, the residual activity in assay [1] was 76%; in [2] it was 110%; in assay [3], 97%; in [4], 113%; in assay [5], 76%; in assay [6], 69%. The residual activity in [7] is 20%; in [19], 112%; in [8], 88%; in assay [11] it was 99%; in [12] it was 76%; in [14], 87%. The residual activity in assay [15] was determined as 16%; in [16] it was 93%; in assay [17], 57%; in assay [18] it was 105%.

Source of the values: ChEMBL document CHEMBL2218924, “A broad activity screen in support of a chemogenomic map for kinase signalling research and drug discovery” (Biochem J, 2013).
